Measurements from PubChem BioAssay (Tox21).
Results filed as inconclusive are left out. A call without a number means that no potency is given here. Active and inactive are the calls of the source. The call rests on the fitted dose curve.

Target: Vitamin D3 receptor (Homo sapiens) (UniProt P11473)
Assay: qHTS assay to identify small molecule agonists of the vitamin D receptor (VDR) signaling pathway (AID 743222)
Settings: HEK293T VDR-UAS-bla, beta-lactamase FRET ratio, 16 h; series mostly up to 63.5 µM
Source text: National Center for Advancing Translational Sciences [NCATS]
NIH Chemical Genomics Center [NCGC]
U.S. Environmental Protection Agency [EPA]
National Institutes of Environmental Health Sciences [NIEHS]
National Toxicology Program [NTP]
U.S. Food and Drug Administration [FDA]
The vitamin D receptor (VDR), a member of nuclear hormone receptor superfamily, plays a critical role in calcium homeostasis and bone metabolism. It is also involved in cell differentiation and growth, and thrombogenicity.
Tox21 Assay Protocol Summary:
VDR-bla cells were dispensed at 2,000 cells/6 uL/well into black wall/clear-bottom 1536-well plates using a Multidrop Combi (Thermo Fisher Scientific, Waltham, MA) dispenser. After the assay plates were incubated at a 37C and 5% CO2 for 4 h, 23 nL of compounds dissolved in DMSO, positive controls or DMSO only was transferred to the assay plate by a Pintool station (Kalypsys, San Diego, CA). The plates were incubated at 37C and 5% CO2 for 16 h. After 1 uL of LiveBLAzerTM B/G FRET substrate was added using a Bioraptr Flying Reagent Dispenser (FRD) workstation (Beckman Coulter, Indianapolis, IN, USA), the plates were incubated at room temperature for 2 h, and fluorescence intensity was measured by an Envision plate reader (PerkinElmer, Shelton, CT).

Chain of Vitamin D3 receptor (Homo sapiens) (P11473 whole entry, looked up): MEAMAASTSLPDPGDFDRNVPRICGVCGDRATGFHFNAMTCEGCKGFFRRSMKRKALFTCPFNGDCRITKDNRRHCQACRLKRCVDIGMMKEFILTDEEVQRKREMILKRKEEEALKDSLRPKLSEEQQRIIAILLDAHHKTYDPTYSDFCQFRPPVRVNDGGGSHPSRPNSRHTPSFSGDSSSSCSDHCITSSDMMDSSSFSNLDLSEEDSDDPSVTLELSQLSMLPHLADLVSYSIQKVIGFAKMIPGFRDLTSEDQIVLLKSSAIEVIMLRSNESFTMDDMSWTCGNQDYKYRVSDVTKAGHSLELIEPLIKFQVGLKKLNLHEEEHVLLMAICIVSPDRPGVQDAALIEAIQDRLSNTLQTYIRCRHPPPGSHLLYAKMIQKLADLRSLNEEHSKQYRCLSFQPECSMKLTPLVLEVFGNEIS

Compound | Potency
CN(C)CCc1c[nH]c2ccc(O)cc12 | inactive
BrCBr | inactive
O=[N+]([O-])c1ccc2ccc3cccc4ccc1c2c34 | inactive
Cc1ccc(OP(=O)(Oc2ccccc2)Oc2ccccc2)cc1 | inactive
ClC1=C(Cl)C2(Cl)C3C(Cl)C(Cl)CC3C1(Cl)C2(Cl)Cl (stereo not given) | inactive
O=C(O)COc1nc(Cl)c(Cl)cc1Cl | inactive
O=C(O)C1C2CCC(O2)C1C(=O)O (stereo not given) | inactive
COc1cc(C=O)cc2c1[C@H](COC(N)=O)[C@]1(OC(C)=O)ON2C[C@H]2[C@@H]1N2C(C)=O | inactive
CCCN(CCC)CCc1c[nH]c2ccccc12 | inactive
CCc1nn(C)c(C(=O)NCc2ccc(C(C)(C)C)cc2)c1Cl | inactive
O=C1NCN(c2ccccc2)C12CCN(CC1COc3ccccc3O1)CC2 (stereo not given) | inactive
COc1ccc(OC)c(CC(C)N)c1 (stereo not given) | inactive
Clc1ccc(-c2ccc(Cl)c(Cl)c2Cl)c(Cl)c1Cl | inactive
Oc1ccc(C2(c3ccc(O)cc3)c3ccccc3-c3ccccc32)cc1 | inactive
Clc1ccc(CO/N=C(\Cn2ccnc2)c2ccc(Cl)cc2Cl)c(Cl)c1 | inactive
COP(=O)(OC)SCn1c(=O)oc2cc(Cl)cnc21 | inactive
CC(C)Oc1cccc(NC(=O)c2ccccc2C(F)(F)F)c1 | inactive
FC(Cl)(Cl)Cl | inactive
CC(C)OS(C)(=O)=O | inactive
N#CNC#N | inactive

Compound | Potency
O=c1ssc(Cl)c1Cl | inactive
Clc1ccc(CCC(Cn2ccnc2)Sc2c(Cl)cccc2Cl)cc1 (stereo not given) | inactive
C[C@H]1CC[C@@H]2[C@@H](C)[C@H]3[C@H](C[C@H]4[C@@H]5CC=C6CC(O[C@@H]7O[C@H](CO)[C@H](O)[C@H](O[C@@H]8O[C@H](CO)[C@@H](O)[C@H](O)[C@H]8O)[C@H]7O[C@H]7O[C@@H](C)[C@H](O)[C@@H](O)[C@H]7O)CC[C@]6(C)[C@H]5CC[C@]34C)N2C1 (stereo not given in full) | inactive
N#CC(Cl)Cl | inactive
O=C(Nc1ccc2[nH]ccc2c1)c1cc2cc(F)ccc2n1Cc1cccc(F)c1 | inactive
BrC(Br)C(Br)(Br)Br | inactive
COc1cccc(C(=O)CCN[C@@H](C)[C@H](O)c2ccccc2)c1 | inactive
Nc1ccc(Sc2ccc(N)cc2)cc1 | inactive
CC(C)OC(=O)C(O)(c1ccc(Cl)cc1)c1ccc(Cl)cc1 | inactive
CCOP(=S)(OCC)OC(Cl)C(Cl)(Cl)Cl (stereo not given) | inactive
CCC(C)(C)C(=O)OC1=C(c2ccc(Cl)cc2Cl)C(=O)OC12CCCCC2 | inactive
C1CCC2CCCCC2C1 (stereo not given) | inactive
CC1(C)C(/C=C(\Cl)C(F)(F)F)C1C(=O)OC(C#N)c1cccc(Oc2ccccc2)c1 (stereo not given) | inactive
Clc1ccc(C(c2ccccc2Cl)C(Cl)(Cl)Cl)cc1 (stereo not given) | inactive
CC(C)(C)c1ccc(CSc2cnn(C(C)(C)C)c(=O)c2Cl)cc1 | inactive
CCOCCOC(C)=O | inactive
ClC(Cl)=C(Cl)Cl | inactive
O=C1c2ccccc2C(=O)C1C(=O)C(c1ccccc1)c1ccc(Cl)cc1 (stereo not given) | inactive
CC(=O)c1cc(C(C)(C)C)cc2c1CCC2(C)C | inactive
CC(C)(C)OO | inactive
